Data as given in PubChem BioAssay (Tox21).
“And” between values parts separate entries of the source, which are not always exact repeats. Equal values may be shown once. Inconclusive results are not listed. The source made the active and inactive calls. Unless noted, the call rests on the fitted dose curve; in most records, active means well fitted curve in the direction sought with a large enough effect in the repeat runs; inconclusive means weak or mixed curves; inactive means no such curve, though single readings can be large; an effect the other way counts as inactive or inconclusive.

Columns and labels:
[1] = qHTS assay to identify aromatase inhibitors - cell viability counter screen (AID 743084);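 further: cells stimulated with testosterone during compound exposure; nearly all actives have a fitted effect of over 55% in size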
[2] = target: Aryl hydrocarbon receptor (Homo sapiens) (UniProt P35869); test: qHTS assay to identify small molecule that activate the aryl hydrocarbon receptor (AhR) signaling pathway (AID 743085); further: nearly all actives have a fitted effect of over 15% in size; further: potency means the concentration at half of the fitted maximal effect;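 on activation: HG2L7.5c1 human HepG2 liver cells with stably integrated DRE-driven firefly reporter; series mostly up to about 70 µM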
Aryl hydrocarbon receptor (Homo sapiens), sequence (P35869 whole entry, looked up): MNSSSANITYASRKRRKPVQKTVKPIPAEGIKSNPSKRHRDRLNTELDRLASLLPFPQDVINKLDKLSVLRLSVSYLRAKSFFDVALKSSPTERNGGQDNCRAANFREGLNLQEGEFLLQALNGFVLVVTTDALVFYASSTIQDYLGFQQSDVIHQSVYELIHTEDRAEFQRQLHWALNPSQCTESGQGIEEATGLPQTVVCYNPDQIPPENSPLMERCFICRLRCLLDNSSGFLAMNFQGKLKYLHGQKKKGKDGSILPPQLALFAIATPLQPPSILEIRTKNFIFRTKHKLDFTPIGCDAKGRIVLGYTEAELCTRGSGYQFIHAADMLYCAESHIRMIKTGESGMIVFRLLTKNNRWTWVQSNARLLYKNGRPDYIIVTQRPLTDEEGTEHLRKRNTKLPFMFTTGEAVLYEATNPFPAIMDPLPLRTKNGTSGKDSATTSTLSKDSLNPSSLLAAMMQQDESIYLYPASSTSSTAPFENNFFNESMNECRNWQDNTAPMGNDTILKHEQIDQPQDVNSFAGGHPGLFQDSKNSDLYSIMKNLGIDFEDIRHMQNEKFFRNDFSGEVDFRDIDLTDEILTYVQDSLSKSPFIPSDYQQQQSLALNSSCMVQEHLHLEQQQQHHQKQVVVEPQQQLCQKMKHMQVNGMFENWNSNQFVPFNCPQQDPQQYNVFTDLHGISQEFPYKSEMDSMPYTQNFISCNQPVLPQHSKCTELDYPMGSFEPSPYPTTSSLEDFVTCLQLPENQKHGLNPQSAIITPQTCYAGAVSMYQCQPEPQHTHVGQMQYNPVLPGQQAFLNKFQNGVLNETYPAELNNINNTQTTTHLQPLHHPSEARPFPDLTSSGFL
Method in brief: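 Compounds were tested in HepG2 hepatocellular carcinoma cells harbouring a stably integrated luciferase gene under control of 20 DREs. Increased reporter signal after 24 h treatment at 37C was taken as AhR activation.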

[3] = qHTS assay to identify small molecule that activate the aryl hydrocarbon receptor (AhR) signaling pathway - cell viability counter screen (AID 743086);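 further: HepG2 liver cells carrying the AhR DRE luciferase reporter; series mostly up to about 70 µM; nearly all actives have a fitted effect of over 45% in size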
Method in brief: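 HepG2-AhR-luc (HG2L7.5c1) cells, 4000/well, treated 24 h at 37 C with compound; viability measured as CellTiter-Fluor fluorescence after 30 min in the same wells as the luciferase read.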

[4] = target: Peroxisome proliferator-activated receptor gamma (Homo sapiens) (UniProt P37231); test: qHTS assay to identify small molecule antagonists of the peroxisome proliferator-activated receptor gamma (PPARg) signaling pathway (AID 743191; calls by dose curve; further: nearly all actives have a fitted effect of over 30% in size; further: potency means the concentration at half of the fitted maximal effect)
Peroxisome proliferator-activated receptor gamma (Homo sapiens), sequence (P37231 whole entry, looked up): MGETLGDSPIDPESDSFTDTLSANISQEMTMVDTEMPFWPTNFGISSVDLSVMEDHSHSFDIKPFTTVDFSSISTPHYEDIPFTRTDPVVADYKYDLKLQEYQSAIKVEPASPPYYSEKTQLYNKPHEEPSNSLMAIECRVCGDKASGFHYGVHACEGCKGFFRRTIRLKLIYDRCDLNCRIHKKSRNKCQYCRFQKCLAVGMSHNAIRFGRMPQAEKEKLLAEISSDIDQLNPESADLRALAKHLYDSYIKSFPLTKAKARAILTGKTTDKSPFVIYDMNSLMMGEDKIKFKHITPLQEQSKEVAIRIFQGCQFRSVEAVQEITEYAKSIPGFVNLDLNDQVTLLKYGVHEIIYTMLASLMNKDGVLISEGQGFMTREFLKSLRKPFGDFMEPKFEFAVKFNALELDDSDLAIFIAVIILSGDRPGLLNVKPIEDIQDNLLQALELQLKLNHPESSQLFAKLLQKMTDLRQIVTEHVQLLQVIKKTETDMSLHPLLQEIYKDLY
Method in brief: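 GeneBLAzer PPARg UAS-bla HEK293H cells, 5 h post-plating, exposed to compounds 17 h at 37C. LiveBLAzer B/G FRET substrate added for 1 h at room temperature; beta-lactamase reporter read by fluorescence intensity.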

[5] = qHTS assay to identify small molecule antagonists of the peroxisome proliferator-activated receptor gamma (PPARg) signaling pathway - cell viability counter screen (AID 743194); further: nearly all actives have a fitted effect of over 55% in size
Method in brief: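 Cytotoxicity counter screen in PPARg-bla HEK293H cells, same wells as reporter assay. Compounds plus 50 nM rosiglitazone (final) for 17 h at 37 C, then viability read by CellTiter-Glo luminescence.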

[6] = qHTS assay for small molecule agonists of the antioxidant response element (ARE) signaling pathway (AID 743202; active means well fitted activation curve with a large enough effect in the signal ratio in the repeat runs, not every such curve was filed as active; the % refers to the signal ratio; further: potency means the concentration at half of the fitted maximal effect)
Method in brief: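 HepG2 ARE-bla cells; 16 h treatment at 37 C; FRET-based beta-lactamase fluorescence read after 2 h substrate incubation at room temperature.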

[7] = qHTS assay for small molecule agonists of the antioxidant response element (ARE) signaling pathway - cell viability counter screen (AID 743203; calls by dose curve; further: nearly all actives have a fitted effect of over 55% in size)
Method in brief: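 Measured in the same wells as the beta-lactamase ARE reporter, this read-out is CellTiter-Glo luminescence from HepG2 ARE-bla cells given compounds for 16 hrs.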

[8] = qHTS assay for small molecule activators of the heat shock response signaling pathway - cell viability counter screen (AID 743209); further: nearly all actives have a fitted effect of over 50% in size
Method in brief: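 Same-well multiplex: after 2.5 h room-temperature incubation with LiveBLAzer B/G substrate and fluorescence reading, CellTiter-Glo reagent was added to HSE-bla HeLa cells that had received compound for 5 h at 37 C; luminescence read after 30 min.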

[9] = qHTS assay for small molecule activators of the heat shock response signaling pathway (AID 743210; active means well fitted activation curve with a large enough effect in the signal ratio in the repeat runs, with a control signal flat, not every such curve was filed as active; the % refers to the signal ratio;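 further: HeLa cells with beta-lactamase reporter driven by heat shock elements; series mostly up to about 63 µM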)
Method in brief: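 Following overnight attachment, HSE-bla HeLa cells received test compounds for 5 h at 37 C; beta-lactamase activity was then detected via FRET substrate fluorescence.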

[10] = target: Peroxisome proliferator-activated receptor delta (Homo sapiens) (UniProt Q03181); test: qHTS assay to identify small molecule agonists of the peroxisome proliferator-activated receptor delta (PPARd) signaling pathway (AID 743212; calls by dose curve)
Peroxisome proliferator-activated receptor delta (Homo sapiens), sequence (Q03181 whole entry, looked up): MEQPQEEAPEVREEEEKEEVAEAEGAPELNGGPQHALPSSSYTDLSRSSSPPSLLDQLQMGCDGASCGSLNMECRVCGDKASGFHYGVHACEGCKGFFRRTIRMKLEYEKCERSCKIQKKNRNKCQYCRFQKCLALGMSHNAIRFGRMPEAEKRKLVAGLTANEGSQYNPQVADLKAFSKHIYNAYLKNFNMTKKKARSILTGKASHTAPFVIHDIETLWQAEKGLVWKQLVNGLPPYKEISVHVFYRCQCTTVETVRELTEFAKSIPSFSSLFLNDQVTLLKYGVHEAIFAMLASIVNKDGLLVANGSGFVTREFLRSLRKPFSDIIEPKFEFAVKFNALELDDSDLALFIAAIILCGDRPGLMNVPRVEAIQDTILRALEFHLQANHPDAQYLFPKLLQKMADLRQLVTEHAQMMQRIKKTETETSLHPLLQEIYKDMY
Method in brief: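 Tox21 library screened in GeneBLAzer PPARd UAS-bla HEK293H cells. After compound treatment at 37 C, a FRET-based beta-lactamase substrate was applied for 2 h and fluorescence recorded.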

[11] = qHTS assay to identify small molecule antagonists of the peroxisome proliferator-activated receptor delta (PPARd) signaling pathway - cell viability counter screen (AID 743213); further: nearly all actives have a fitted effect of over 50% in size
Method in brief: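 Cytotoxicity counter screen: CellTiter-Glo luminescence read 30 min after addition, in the same wells as the reporter assay. There, PPARd UAS-bla HEK293H cells (3000/well) were treated 17 h at 37 C with compound and 300 nM L165041.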

[12] = target: Peroxisome proliferator-activated receptor delta (Homo sapiens) (UniProt Q03181); test: qHTS assay to identify small molecule antagonists of the peroxisome proliferator-activated receptor delta (PPARd) signaling pathway (AID 743215; active means well fitted inhibition curve with a large enough effect in the signal ratio in the repeat runs, not every such curve was filed as active; the % refers to the signal ratio;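 further: cells stimulated with agonist L165041 at 300 nM final during compound exposure; series mostly up to about 62 µM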)
Method in brief: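 Fluorescence from cleaved LiveBLAzer B/G FRET substrate (2 h, room temperature) reports PPARd-driven beta-lactamase in HEK293H UAS-bla cells. Cells had been treated 17 h at 37 C with compound plus 300 nM final L165041.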

[13] = target: Bile acid receptor (Homo sapiens) (UniProt Q96RI1); test: qHTS assay to identify small molecule antagonists of the farnesoid-X-receptor (FXR) signaling pathway (AID 743217; active means well fitted inhibition curve with a large enough effect in the signal ratio in the repeat runs, not every such curve was filed as active; the % refers to the signal ratio)
Bile acid receptor (Homo sapiens), sequence (Q96RI1 whole entry, looked up): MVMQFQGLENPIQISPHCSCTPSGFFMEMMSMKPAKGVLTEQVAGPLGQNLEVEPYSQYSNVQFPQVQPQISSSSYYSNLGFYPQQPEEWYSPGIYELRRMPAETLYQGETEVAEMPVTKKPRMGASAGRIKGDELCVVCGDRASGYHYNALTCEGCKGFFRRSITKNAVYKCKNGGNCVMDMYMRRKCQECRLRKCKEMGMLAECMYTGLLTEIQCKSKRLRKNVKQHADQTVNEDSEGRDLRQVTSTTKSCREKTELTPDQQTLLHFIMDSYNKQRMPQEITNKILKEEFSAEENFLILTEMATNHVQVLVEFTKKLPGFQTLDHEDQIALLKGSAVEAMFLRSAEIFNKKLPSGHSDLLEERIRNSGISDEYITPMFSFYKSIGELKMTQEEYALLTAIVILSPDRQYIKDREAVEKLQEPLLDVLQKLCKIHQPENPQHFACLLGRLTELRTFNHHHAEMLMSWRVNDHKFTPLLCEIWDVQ
Method in brief: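 FRET fluorescence after 2 h room-temperature LiveBLAzer loading gives the readout. Prior step: FXR-bla HEK 293T cells, seeded and incubated 5 h, received test compounds plus 50 uM final CDCA for 16 h at 37 °C.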

[14] = qHTS assay to identify small molecule agonists of the farnesoid-X-receptor (FXR) signaling pathway - cell viability counter screen (AID 743218); further: nearly all actives have a fitted effect of over 45% in size
Method in brief: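 Readout: CellTiter-Glo luminescence, 30 min RT, multiplexed after the FXR-bla FRET reading. HEK 293T FXR-UAS-bla cells received compound 5 h post-plating and were incubated 16 h at 37 C.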

[15] = target: Bile acid receptor (Homo sapiens) (UniProt Q96RI1); test: qHTS assay to identify small molecule agonists of the farnesoid-X-receptor (FXR) signaling pathway (AID 743220; active means well fitted activation curve with a large enough effect in the signal ratio in the repeat runs, not every such curve was filed as active; the % refers to the signal ratio)
Method in brief: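 FXR-UAS-bla HEK 293T cells carrying a UAS-driven beta-lactamase reporter were plated for 5 h at 37C/5% CO2, then exposed to DMSO-dissolved Tox21 10K compounds for 16 h at 37C. A LiveBLAzer B/G FRET substrate was loaded for 2 h at room temperature before fluorescence reading.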

[16] = qHTS assay to identify small molecule antagonists of the farnesoid-X-receptor (FXR) signaling pathway - cell viability counter screen (AID 743221; active means well fitted cell-killing curve with a large enough effect in the repeat runs, not every such curve was filed as active; further: nearly all actives have a fitted effect of over 50% in size)
Method in brief: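 Multiplexed counter screen: viability of FXR-bla HEK 293T cells under agonist stimulation by chenodeoxycholic acid (50 uM, final) and test compound for 16 h at 37 C, measured by CellTiter-Glo luminescence in the reporter wells.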

[17] = target: Vitamin D3 receptor (Homo sapiens) (UniProt P11473); test: qHTS assay to identify small molecule agonists of the vitamin D receptor (VDR) signaling pathway (AID 743222; calls by dose curve)
Vitamin D3 receptor (Homo sapiens), sequence (P11473 whole entry, looked up): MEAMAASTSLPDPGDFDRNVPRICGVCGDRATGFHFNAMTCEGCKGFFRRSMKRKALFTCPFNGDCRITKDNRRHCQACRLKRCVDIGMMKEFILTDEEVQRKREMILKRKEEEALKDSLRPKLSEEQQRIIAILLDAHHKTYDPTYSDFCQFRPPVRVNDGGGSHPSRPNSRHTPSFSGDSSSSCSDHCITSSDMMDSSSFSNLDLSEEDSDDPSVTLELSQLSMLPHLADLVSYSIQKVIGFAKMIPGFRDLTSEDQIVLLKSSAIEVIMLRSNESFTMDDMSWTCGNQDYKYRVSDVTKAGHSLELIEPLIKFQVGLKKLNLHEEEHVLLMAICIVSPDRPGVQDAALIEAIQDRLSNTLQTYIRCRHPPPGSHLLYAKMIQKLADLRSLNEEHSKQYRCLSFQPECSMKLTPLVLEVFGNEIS
Method in brief: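 Following 4 h attachment at 37C, VDR-bla cells (2,000 per well) received DMSO-dissolved compounds or controls. After 16 h incubation, LiveBLAzer B/G FRET substrate was added and fluorescence read 2 h later at room temperature.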

[18] = target: Vitamin D3 receptor (Homo sapiens) (UniProt P11473); test: qHTS assay to identify small molecule antagonists of the vitamin D receptor (VDR) signaling pathway (AID 743223; active means well fitted inhibition curve with a large enough effect in the signal ratio in the repeat runs, not every such curve was filed as active; the % refers to the signal ratio)
Method in brief: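 Cells carrying a VDR-driven beta-lactamase reporter (VDR-bla) were co-treated with compound and 3 nM final 1alpha,25-dihydroxyvitamin D3 for 16 h at 37C; reporter activity was measured as FRET substrate fluorescence after 2 h at room temperature.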

[19] = target: Peroxisome proliferator-activated receptor gamma (Homo sapiens) (UniProt P37231); test: qHTS assay to identify small molecule agonists of the peroxisome proliferator-activated receptor gamma (PPARg) signaling pathway (AID 743094; active means well fitted activation curve with a large enough effect in the signal ratio in the repeat runs, not every such curve was filed as active; the % refers to the signal ratio)
Method in brief: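 Cell-based bla reporter, HEK293H background, PPARg-driven UAS. Pre-incubation 5 h, 37C, 5% CO2. Compound 17 h, 37C. Substrate 1 h RT; fluorescence.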

[20] = qHTS assay to identify small molecule agonists of the peroxisome proliferator-activated receptor delta (PPARd) signaling pathway - cell viability counter screen (AID 743211); further: nearly all actives have a fitted effect of over 55% in size
Method in brief: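 Counter screen for cytotoxicity run in parallel with the PPARd reporter screen. Beta-lactamase reporter HEK293H cells exposed to compounds 17 h; ATP-based CellTiter-Glo luminescence quantified viability.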

Measured: Potency

Nc1ccc(Cc2ccc(N)cc2)cc1
active: [2] 30.1 µM
not listed: [19] | [20]
inactive: all other assays above

Nc1ccc(Br)cc1
active: [2] 61 µM and 21.7 µM
not listed: [4] | [16] | [17] | [18]
inactive: all other assays above

Nc1c(Cl)c(Cl)nc(C(=O)O)c1Cl
active: [2] 34 µM
not listed: [13] | [15] | [17] | [18] | [19]
inactive: all other assays above

O=Cc1cccc(Oc2ccccc2)c1
not listed: [13] | [15] | [19]
inactive: all other assays above

COC(=O)c1ccccc1N
not listed: [13] | [15] | [16] | [19]
inactive: all other assays above

C#CCN(C)[C@H](C)Cc1ccccc1
not listed: [9] | [13] | [15] | [16]
inactive: all other assays above

CC(C)(C)OOC(C)(C)C
not listed: [4] | [17] | [18]
inactive: all other assays above

CCc1cccc(C)c1N(C(=O)CCl)C(C)COC (centres undefined)
active: [4] 21.9 µM | [6] 8.14 µM and 19.3 µM
not listed: [10] | [12] | [13] | [15] | [19]
inactive: all other assays above

O=c1[nH]c(=O)[nH]c(=O)[nH]1
not listed: [13] | [15] | [19]
inactive: all other assays above

CCCN(CCC)N=O
not listed: [13] | [15] | [16] | [20]
inactive: all other assays above

CC(C)(Cl)Cl
not listed: [6] | [13] | [15]
inactive: all other assays above

COP(N)(=O)SC (centres undefined)
not listed: [19] | [20]
inactive: all other assays above

ClCc1cccnc1
not listed: [16] | [19] | [20]
inactive: all other assays above

[O-][Cl+2]([O-])O
not listed: [10] | [12] | [19]
inactive: all other assays above

c1ccc(OP(Oc2ccccc2)Oc2ccccc2)cc1
not listed: [10] | [12] | [13] | [15] | [16] | [19]
inactive: all other assays above

CCCC1COC(Cn2cncn2)(c2ccc(Cl)cc2Cl)O1 (centres undefined)
active: [2] 34.4 µM
not listed: [6]
inactive: all other assays above

NCC(O)c1ccc(O)cc1 (centres undefined)
not listed: [4] | [10] | [12] | [13] | [15] | [16]
inactive: all other assays above
